# In PubChem BioAssay (NCI):
# About 83,000 compounds went through this panel and 20% of them were active in at least one assay; those are over-represented in the sample as a whole.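 Step 1: grow cells in 96-well plates. Step 2: add test compound at a single concentration. Step 3: incubate 48 h. Step 4: record percent growth.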 A number with no mark means an inactive call. The source made the active and inactive calls. Rule for the calls: active = growth percent below 10; inactive = the rest.
# Key:
# Test in all cases: NCI-60 one-dose screen, 48 h (100 = growth as untreated, 0 = no growth, -100 = all killed)
# Conditions in all cases: 10 µM
# OVCAR-8 ovarian = tested on: OVCAR-8 ovarian
# OVCAR-5 ovarian = tested on: OVCAR-5 ovarian
# OVCAR-4 ovarian = tested on: OVCAR-4 ovarian
# SK-OV-3 ovarian = tested on: SK-OV-3 ovarian
# OVCAR-3 ovarian = tested on: OVCAR-3 ovarian
# HS 578T breast = tested on: HS 578T breast
# NCI/ADR-RES ovarian = tested on: NCI/ADR-RES ovarian
# IGROV1 ovarian = tested on: IGROV1 ovarian
# RPMI-8226 leukemia = tested on: RPMI-8226 leukemia
Structure (SMILES),growth (OVCAR-8 ovarian) [%],growth (OVCAR-5 ovarian) [%],growth (OVCAR-4 ovarian),growth (SK-OV-3 ovarian),growth (OVCAR-3 ovarian),growth (HS 578T breast) [%],growth (NCI/ADR-RES ovarian),growth (IGROV1 ovarian),growth (RPMI-8226 leukemia)
O=C1CC[C@@H](C(=O)N[C@H]2CSSC[C@@H](C(=O)N/C=C/c3ccc(O)cc3)NC(=O)[C@H](Cc3ccccc3)NC(=O)[C@@H]3CCCN3C(=O)[C@@H]3CCCN3C2=O)N1,100,102,112%,93.2%,106%,94.4,97.8%,–,–
CCCCCCCCCCSC(=N)N (tested in a mixture with another compound),81.6,101,90%,85.9%,–,81.9,82.5%,68%,–
O=C(c1ccc(Cl)cc1)c1no[n+]([O-])c1C(=O)c1ccc(Cl)cc1,30.1,105,92.5%,105%,43.2%,109,82.7%,-35.8% (active),35.5%
CC1(C)Cc2c(cn(Cc3ccccc3)c2-c2ccccc2)-c2oncc21,101,111,98.5%,–,110%,103,92.5%,121%,74.8%
CC(C)c1[nH]nc2c(NCc3ccc(-c4ccccn4)cc3)nc(SCCN(C)C)nc12,13.9,21.4,-1.82% (active),8.24% (active),4.83% (active),21.4,7.1% (active),16.2%,-14.4% (active)
COc1ccc(-c2cn[nH]c2-c2cc(OC)c(OC)c(OC)c2)cc1,22.5,31.1,45%,–,-8.09% (active),23,27.1%,29.4%,6.58% (active)
O=C1/C(=C/c2ccc(O)cc2)CSc2ccc(Cl)cc21,89.8,95.2,94.9%,105%,90.4%,71.1,82.2%,16.7%,98.2%
COc1ccc(-c2nnc(N3CCN(C(=O)CN4CCN(c5ccc(Cl)cc5)CC4)CC3)nc2-c2ccc(OC)cc2)cc1,66.1,114,61.5%,102%,–,72.2,81.8%,62.7%,-44.9% (active)
COc1ccc(C(=O)/C=C/c2cc(-c3ccc4c(c3)OCO4)n[nH]2)cc1OC,47.4,75.9,59.9%,93.3%,36.6%,79.3,57.8%,44.1%,4.4% (active)
CCOC(=O)c1ccc(NC(=O)Nc2nncs2)cc1,10.8,42.4,49.9%,–,-32.7% (active),25.3,–,16.5%,6.49% (active)
Cc1cn(C(=O)/C(Cl)=C(/Cl)C(=O)O)c2ccccc12,110,103,101%,95.8%,104%,97.8,104%,66.1%,82.4%
